# Experiments:
# Test in all cases: PBM binding z-score (relative to random genomic background probes); higher = stronger binding; sequences stand for … in GC…GCGATTGACAGCGTAGAATGAAGG
# [1] = test system: RARb homodimer (NR concentration 270 nM)
# Summary of the method: (§1)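 Each nuclear receptor dimer, without ligand, was incubated for 1 h on custom Agilent 4×180K protein-binding microarrays. Binding was detected with antibodies against each partner (one per run), and scanned fluorescence was regression-normalized. The binding z-scores are referenced to random human genomic background probes.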
# [2] = test system: RARg:RXRa (NR concentration 270 nM, RXRa partner concentration 90 nM)
# Summary of the method: as §1
# [3] = test system: RARg homodimer (NR concentration 270 nM)
# Summary of the method: as §1
# [4] = test system: RXRa DBDmut IVT, anti-RXR (DBD mutation: RXRa K156A/R161A, NR concentration 90 nM)
# Summary of the method: as §1
# [5] = test system: RXRa homodimer (NR concentration 180 nM)
# Summary of the method: as §1
# [6] = test system: THRa:RXRa (NR concentration 90 nM, RXRa partner concentration 90 nM)
# Summary of the method: as §1
# [7] = test system: THRa homodimer (NR concentration 90 nM)
# Summary of the method: as §1
# [8] = test system: VDR:RXRa (NR concentration 270 nM, RXRa partner concentration 90 nM)
# Summary of the method: as §1
# [9] = test system: VDR homodimer (NR concentration 270 nM)
# Summary of the method: as §1
Sequence,PBM binding z-score [1],PBM binding z-score [2],PBM binding z-score [3],PBM binding z-score [4],PBM binding z-score [5],PBM binding z-score [6],PBM binding z-score [7],PBM binding z-score [8],PBM binding z-score [9]
AGAACGAGGGCACGGTGAGTTGATAGCAGAGTAG,1.6,2.2,2.31,1.82,1.53,2.18,0.165,2.56,2.1
CGAACAAGGGCATGAGTTGATAGCAAATGCCGAT,0.58,1.12,1.42,1.3,0.715,0.492,-0.294,0.706,1.18
TGAATGAGGTGATAAGATCAGGGAACGTTGCAAA,-0.0418,0.599,0.324,-0.998,0.631,1.43,0.185,-0.169,-0.465
ACAGACAGGTGATGAAGGGAACTCAGGCTATCAT,0.0495,0.231,0.46,-0.425,0.238,0.341,-0.114,-0.182,-0.128
TGAATGAGGTTATAAGATCAGGGAACGTTGCAAA,0.0745,1.3,0.836,0.756,1.86,1.71,-0.0262,0.749,0.362
ATATGTAGGTTATGGGTCATTCAGGTTGGTTCGC,2.97,3.09,2.28,1.31,3.79,2.74,1.53,4.33,2.76
TAGTCTAGGTCATGGGCCAGTATACCACGCGAAC,3.09,4.03,4.4,0.663,3.44,3.3,2.25,2.13,0.773
TCATATAGGTAAACAGGTTAAAGTCCGTAAGTTA,1.19,1.04,0.666,1.85,1.62,1.26,0.613,1.88,1.01
CCTACTGGGCCATCAGGTCATTGCTATCAACGTT,2.55,2.04,1.77,0.254,1.37,3.24,2.94,1.71,1.62
CAAACTAGGTCACGAAAGGTCAATGTCGAATGAC,5.73,7.46,8.51,2.11,7.37,5.27,2.55,6.57,2.77
CCTACTGGGCAAAAGGTCATTGATTCCAATGCTC,4.53,5.81,5.23,0.966,6.04,3.09,0.51,4.44,1.72
AGAATGAGGTTATTAAGATCAGGGGATTGCGGTC,0.919,1.03,0.573,1.97,1.49,2,0.811,2.36,1.35
ATCTCTAGGTAAAAGTTCAGTCAATCCCGAGGAT,2.54,2.1,2.2,1.12,1.7,1.53,0.584,1.45,2.36
GCTGCTAGGTCTGGTTGGTCAGCTAACGGGTACG,0.178,-0.569,-0.564,-0.198,-0.753,-0.722,-0.243,-0.816,-0.214
ACTATTAGTTGACTTAGGGCATCCGATACGACGC,0.597,0.218,0.979,0.909,0.613,0.97,0.239,0.439,0.435
ATCTCTAGGTAACGAGTTCAGTGAAAGAGAGGAC,1.67,1.08,1.07,1.58,1.01,1.97,1.21,3.5,4.11
